Measured values: the supplement of paper PMC12669032
A number with no mark means an inactive call.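 How the source made its calls: active = AUC reduced over 20% with Padj below 0.05 in at least 2 of 3 replicates; inactive = otherwise.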

What was measured:
Roseburia intestinalis = assay: growth AUC relative to DMSO control (median of replicates) (fraction); higher = more growth (less inhibition), active = hit call of the paper; conditions: 20 µM; 24 h
Procedure, shortened: (§1)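 Gut bacterial monocultures were grown anaerobically at 37 °C in mGAM, starting at OD600 0.05, with 20 µM compound (1% DMSO) in round-bottom 96-well plates under pierced gas-permeable seals. OD600 was read hourly for 24 h. Area under the growth curve (minimum OD set to 0) was normalised to the plate median of DMSO controls, or to row and column medians on the industrial chemical plate. The value is the median of three biological replicates grown on separate days.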

Streptococcus salivarius = assay: as above; conditions: 20 µM; 24 h
Procedure, shortened: as §1

Compound: CC1=C(C(=O)Nc2ccccc2)CCCO1
- growth AUC (Roseburia intestinalis): 0.996
- growth AUC (Streptococcus salivarius): 1.03

Compound: O=C(O)c1cccc2nnsc12
- growth AUC (Roseburia intestinalis): 0.989
- growth AUC (Streptococcus salivarius): 1.01

Compound: Cc1ccc(Cl)cc1
- growth AUC (Roseburia intestinalis): 1
- growth AUC (Streptococcus salivarius): 1.02

Compound: FC(F)(F)/N=C1\SC(=Nc2ccccc2)N(c2ccccc2)\C1=N\C(F)(F)F
- growth AUC (Roseburia intestinalis): 0.922
- growth AUC (Streptococcus salivarius): 0.946

Compound: CCC/C(=N\OCC(C)Oc1ccc(Cl)cc1)C1=C(O)CC(C2CCCSC2)CC1=O (configuration not stated)
- growth AUC (Roseburia intestinalis): 1.02
- growth AUC (Streptococcus salivarius): 0.94

Compound: COc1nc(NC(=O)NS(=O)(=O)c2ccccc2C(F)(F)F)nc(C(F)(F)F)n1
- growth AUC (Roseburia intestinalis): 0.993
- growth AUC (Streptococcus salivarius): 1.02

Compound: O=C(O)C1(C(=O)Nc2ccc(Cl)cc2Cl)CC1
- growth AUC (Roseburia intestinalis): 1.02
- growth AUC (Streptococcus salivarius): 1.01

Compound: CC(C)CNC(=O)N1CCNC1=O
- growth AUC (Roseburia intestinalis): 1.1
- growth AUC (Streptococcus salivarius): 0.995

Compound: CC(C)(NC(=O)NCc1ccccc1Cl)c1ccccc1
- growth AUC (Roseburia intestinalis): 1.09
- growth AUC (Streptococcus salivarius): 1

Compound: CN(C)C(=O)Nc1ccc(Cl)c(Cl)c1
- growth AUC (Roseburia intestinalis): 1.03
- growth AUC (Streptococcus salivarius): 1.01

Compound: CC(C)(NC(=O)C(Br)C(C)(C)C)c1ccccc1 (configuration not stated)
- growth AUC (Roseburia intestinalis): 0.964
- growth AUC (Streptococcus salivarius): 0.96

Compound: O=S(Cc1ccc(Cl)cc1)c1ccc(Cl)cc1 (configuration not stated)
- growth AUC (Roseburia intestinalis): 1.01
- growth AUC (Streptococcus salivarius): 0.984

Compound: Cc1cc(C)cc(O)c1
- growth AUC (Roseburia intestinalis): 1.03
- growth AUC (Streptococcus salivarius): 1.03

Compound: CN(C)C(N)=O
- growth AUC (Roseburia intestinalis): 0.996
- growth AUC (Streptococcus salivarius): 1.02

Compound: O=C(O)Cc1cccc2ccccc12
- growth AUC (Roseburia intestinalis): 1.04
- growth AUC (Streptococcus salivarius): 0.99

Compound: C=C1C[C@]23C[C@@]1(O)CC[C@H]2[C@@]12C=C[C@H](O)[C@@](C)(C(=O)O1)[C@H]2[C@@H]3C(=O)O
- growth AUC (Roseburia intestinalis): 0.881
- growth AUC (Streptococcus salivarius): 0.904

Compound: FC(F)(F)C(=NOCC1OCCO1)c1ccc(Cl)cc1
- growth AUC (Roseburia intestinalis): 1.17
- growth AUC (Streptococcus salivarius): 1.02

Compound: c1ccc(Sc2ccccc2)cc1
- growth AUC (Roseburia intestinalis): 1.13
- growth AUC (Streptococcus salivarius): 0.994

Compound: COC(=O)COc1ccc(Cl)cc1C
- growth AUC (Roseburia intestinalis): 0.975
- growth AUC (Streptococcus salivarius): 1.01

Compound: CC(C)c1cc(Oc2ccccc2)cc(C(C)C)c1NC(=S)NC(C)(C)C
- growth AUC (Roseburia intestinalis): 0.926
- growth AUC (Streptococcus salivarius): 0.992

Compound: CC(C)(C)Nc1nc(N)nc(Cl)n1
- growth AUC (Roseburia intestinalis): 1.01
- growth AUC (Streptococcus salivarius): 0.975

Compound: N[C@@H](Cc1cc(I)c(Oc2cc(I)c(O)c(I)c2)c(I)c1)C(=O)O
- growth AUC (Roseburia intestinalis): 0.798
- growth AUC (Streptococcus salivarius): 0.923

Compound: CCCCOC(=O)COc1ccc(Cl)cc1Cl
- growth AUC (Roseburia intestinalis): 1.04
- growth AUC (Streptococcus salivarius): 1.01

Compound: CCOc1nc(F)cc2nc(S(=O)(=O)Nc3c(Cl)cccc3C(=O)OC)nn12
- growth AUC (Roseburia intestinalis): 1.04
- growth AUC (Streptococcus salivarius): 1.01

Compound: N#Cc1ccccc1NC(=O)c1snc(Cl)c1Cl
- growth AUC (Roseburia intestinalis): 0.992
- growth AUC (Streptococcus salivarius): 0.991

Compound: CC(C)C(O)(c1ccc(OC(F)(F)F)cc1)c1cncnc1 (configuration not stated)
- growth AUC (Roseburia intestinalis): 1.04
- growth AUC (Streptococcus salivarius): 1.04

Compound: COCC(=O)N(c1c(C)cccc1C(=O)O)C(C)C(=O)O (configuration not stated)
- growth AUC (Roseburia intestinalis): 1.02
- growth AUC (Streptococcus salivarius): 0.982

Compound: COC(=O)c1ccc(CNS(C)(=O)=O)cc1S(=O)(=O)NC(=O)Nc1nc(OC)cc(OC)n1
- growth AUC (Roseburia intestinalis): 0.973
- growth AUC (Streptococcus salivarius): 1.07

Compound: Cc1c(C(=O)c2c[nH]n(C)c2=O)ccc(S(C)(=O)=O)c1C1=NOCC1
- growth AUC (Roseburia intestinalis): 0.987
- growth AUC (Streptococcus salivarius): 1.01

Compound: CC(C)(c1cc(Br)c(O)c(Br)c1)c1cc(Br)c(O)c(Br)c1
- growth AUC (Roseburia intestinalis): 0.0954 (active)
- growth AUC (Streptococcus salivarius): 0.144 (active)

Compound: CC1=C(c2ccccc2)C(=O)N(C(C)(C)c2cc(Cl)cc(Cl)c2)CO1
- growth AUC (Roseburia intestinalis): 1.03
- growth AUC (Streptococcus salivarius): 0.979

Compound: C/C=C/C=C/CCCCCCCO
- growth AUC (Roseburia intestinalis): 1
- growth AUC (Streptococcus salivarius): 0.994

Compound: CCCCCCCC(=O)Oc1c(Br)cc(C#N)cc1Br
- growth AUC (Roseburia intestinalis): 0.935
- growth AUC (Streptococcus salivarius): 0.937

Compound: CCN(Cc1c(F)cccc1Cl)c1c([N+](=O)[O-])cc(C(F)(F)F)cc1[N+](=O)[O-]
- growth AUC (Roseburia intestinalis): 0.864
- growth AUC (Streptococcus salivarius): 0.926

Compound: COC(=O)c1c(Cl)c(Cl)c(C(=O)OC)c(Cl)c1Cl
- growth AUC (Roseburia intestinalis): 0.964
- growth AUC (Streptococcus salivarius): 0.962

Compound: CCCCC(CC)CN1C(=O)C2C(C1=O)[C@H]1C=C[C@@H]2C1 (mixture of isomers)
- growth AUC (Roseburia intestinalis): 1.07
- growth AUC (Streptococcus salivarius): 1
